Measured values taken from PubChem BioAssay AID743287 (Broad Institute, 2014).
Hit rate of the full screen: of about 370,000 compounds, about 2,300 (0.62%) were called active. This is one part of a sample in which actives are shown more often than they occur. Values without a mark were called inactive.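 Rule for the calls: active = lowest replicate activation of at least 40%, so every replicate reaches that level; inactive = the rest.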

Assay: GLuc luminescence reporter in INS-1E cells, primary screen for activators of glucose-dependent secretion of insulin (AID 743287);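 note: 0% = median of neutral control wells and 100% = median of IBMX positive control wells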
Settings: INS-1E GLuc reporter insulin secretion, 2-3 h, at 16.6 µM, stronger effect = higher value

With `O=C(COc1cccc2c1CCNC2=O)NC1CCCCC1` the activation was 44.9% (active).
With `NCCCNC(=S)NCCCN(Cc1ccc(Cl)cc1)c1ccc(Br)cn1` the activation was 57.1% (active).
With `COc1ccc(C(=O)OCC(=O)Nc2cccc(C(C)=O)c2)cc1OC` the activation was 67.3% (active).
In the case of `COC(=O)c1ccc(C(=O)Nc2cc(Cl)ccc2Cl)cc1NC(=O)c1ccccc1C`, the activation is reported as 82.6% (active).
With `COc1cc(/C=N/NC(=O)Nc2ccccc2)ccc1OCCOc1ccccc1C` the activation was 169% (active).
For `CCCN1Cc2cccc(C(=O)NCc3ccccc3)c2C1=O`, the activation was 72.4% (active).

Point of comparison: `S=C(NCCCc1cnc[nH]1)NCCCN(Cc1ccc(Cl)c(Cl)c1)c1ccc(Br)cn1`, activation 17%. Against it:
- Cc1ccccc1NC(=O)COc1cccc2c1CCNC2=O — higher, 23.1%
- O=C(COc1ccccc1O)NC1CCCC1 — lower, 11.6%
- COc1ccc(NC(=O)Nc2ccc3c(c2)C(=O)N([C@@H](C)CO)C[C@@H](C)[C@@H](CN(C)C(=O)Nc2ccc(F)cc2)OCCCC[C@@H](C)O3)cc1 — lower, -7.03%
- COc1ccc(-c2ccccc2[C@H]2[C@@H](C#N)N(C(=O)C3CCC3)[C@@H]2CO)cc1 — lower, -4.21%
- O=C(/C=C/c1ccc(Cl)cc1)Nc1ccc(Br)cn1 — lower, 3.4%
- CCOc1cc(C(=O)OCC(=O)Nc2cccc(C)c2)ccc1OCC(=O)N1CCOCC1 — lower, 7.48%
- COc1ccc(C(=O)OCC(=O)Nc2cc(C)on2)cc1F — lower, 12.4%
- C[C@@H]1CN([C@@H](C)CO)S(=O)(=O)c2ccc(-c3ccncc3)cc2O[C@@H]1CN(C)C(=O)C1CCC1 — lower, 7.69%
- CCCNC(=O)N(C)C[C@H]1Oc2cc(C3=CCCCC3)ccc2S(=O)(=O)N([C@H](C)CO)C[C@H]1C — lower, -12.1%
- CCCN(CCC)C(=S)Nc1cc(C(=O)OC)ccc1C(=O)OC — higher, 20.1%
- CCN(CCO)C(=S)Nc1cc(C(=O)OC)ccc1C(=O)OC — higher, 18%
- Cc1ccc(F)c(NC(=O)CCOc2ccccc2C)c1 — lower, -15%
- C/C=C/c1ccc(OCCOc2ccc(C=O)cc2OC)c(OC)c1 — lower, 10.7%
- C[C@H](O)C#Cc1ccc2c(c1)O[C@H](CN(C)C(=O)C1CCCCC1)[C@@H](C)CN([C@H](C)CO)S2(=O)=O — lower, 4.13%
- CSc1ccccc1C(=O)NCc1ccccc1 — lower, -6.59%
- Cc1ccc(CNC(=O)c2ccccc2CCc2ccccc2)cc1 — lower, -27.9%
- C[C@@H]1CN(C)C(=O)c2cc([N+](=O)[O-])ccc2O[C@@H]1CN(C)C(=O)OC(C)(C)C — lower, 16%
